# Only some compounds are listed: those with a hit (about 12% of all), similar ones and a draw of the others.
# RORg inh – inhibitors of mouse ROR gamma transcriptional activity; Drosophila S2 Gal4-RORgamma UAS-luciferase reporter, 20 h; Potency, µM (doses to about 53.6 µM), for the others: top-dose activity change, negative = inhibition, actives largely listed as inhibitors; 310,000 tested, 5.4% active; also: nearly all actives have a fitted effect of over 60% in size
#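 ROR gamma transcriptional activity was tracked as Gal4-UAS luciferase output in stably transfected Drosophila Schneider cells, with compound added 1 hr before 700 uM copper sulfate induction and a 20 hr ambient-temperature incubation.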
# PLK1 PBD block – blocks phosphopeptide binding to human PLK1 polo-box domain; 360,000 tested, 2.8% active; Potency, µM, for inactives: max response, negative = inhibition, hits mostly inhibitors; Plk1 PBD binding of FITC phosphopeptide, fluorescence polarization; P53350; also: series mostly up to about 57 µM; nearly all actives have a fitted effect of over 65% in size
# ALDH1A1 inh – ALDH1A1 (human) enzyme inhibition. P00352. Purified ALDH1A1, NADH fluorescence, propionaldehyde substrate. Potency, µM (titrated, usually from 75.3 µM), inactives show top-dose activity, negative = inhibition, usual class: inhibitors. 220,000 tested, 7.3% active; active = well fitted inhibition curve with a large enough effect, not every such curve was filed as active; inconclusive = small, poorly fitted or top-dose-only effect, or another doubt; inactive = no such curve, though single readings can be large or run the other way;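 also: plate controls were no enzyme wells and a reference inhibitor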
# Target sequence (P00352 whole entry, looked up): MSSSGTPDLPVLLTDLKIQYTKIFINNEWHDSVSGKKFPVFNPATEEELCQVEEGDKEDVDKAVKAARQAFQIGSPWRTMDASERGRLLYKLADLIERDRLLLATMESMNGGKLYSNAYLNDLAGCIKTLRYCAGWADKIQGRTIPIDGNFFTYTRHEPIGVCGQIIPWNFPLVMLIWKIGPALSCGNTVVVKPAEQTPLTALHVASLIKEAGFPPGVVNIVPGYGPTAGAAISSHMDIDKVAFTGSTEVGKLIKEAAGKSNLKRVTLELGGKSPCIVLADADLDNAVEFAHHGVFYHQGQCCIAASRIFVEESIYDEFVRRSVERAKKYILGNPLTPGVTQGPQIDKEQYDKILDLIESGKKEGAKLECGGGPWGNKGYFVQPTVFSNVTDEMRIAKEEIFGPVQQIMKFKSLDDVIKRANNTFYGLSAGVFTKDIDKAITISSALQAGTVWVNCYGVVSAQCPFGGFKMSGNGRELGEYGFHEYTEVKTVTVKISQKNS
# VP16 counter – inhibits Gal4-VP16 luciferase reporter, ROR gamma counter-screen | Drosophila S2 Gal4-VP16 UAS-luciferase, luminescence, 20 h | Potency, µM (highest dose often 53.6 µM), without a hit: at the top dose activity, negative = inhibition, usual class: inhibitors | 310,000 tested, 3.5% active;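 also: Gal4-VP16 expression switched on by copper sulfate through the metallothionein promoter; nearly all actives have a fitted effect of over 50% in size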
# Sfp PPTase inh – blocks B. subtilis Sfp PPTase activity | Q9F4F7 | Biochemical Sfp PPTase activity, qHTS | Potency, µM, for the others: largest response in the series, negative = inhibition, most hits filed as inhibitors | 310,000 tested, 3.5% active;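 also: the enzyme is Sfp with the accession as filed and its product quenches rhodamine fluorescence; 0% = enzyme reaction without inhibitor and -100% = no enzyme wells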
#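 Step 1, compound plus 15 nM Sfp-PPTase, 15 min, room temperature. Step 2, add rhodamine-CoA (5 uM) and BHQ-2-YbbR (12.5 uM). Step 3, read 525/598 nm fluorescence at 0 and 30 min.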
# Starred values were filed as active, the others as inactive; ? = inconclusive; . = not tested or not shown; [ ] = dose if it differs, or a comment. Unless noted, calls follow the shape of the dose curve; as a rule, active = well fitted curve in the direction sought with a large enough effect; inconclusive = small, poorly fitted or top-dose-only effect, or another doubt; inactive = no such curve, though single readings can be large; an effect the other way counts as inactive or inconclusive. Unless noted, % is scaled to controls: 0 for no effect and ±100 for the full control effect; potency is read from the fitted curve at half-maximal effect.
SMILES,RORg inh,PLK1 PBD block,ALDH1A1 inh,VP16 counter,Sfp PPTase inh
CCC(C)(C)n1nnnc1C(c1cc2cccc(C)c2[nH]c1=O)N1CCCC1 (stereo not drawn),-34%,-11%,?,?,-23%
CCc1nc2ccc(C(=O)Nc3cccc(OCC(=O)N(C)C)c3)cn2c1N(C)Cc1cc2ccccc2s1,.,0%,.,.,.
CC1CCN(c2ccc(C=O)o2)CC1,4%,-13%,14µM*,15%,4%
CCCCCCCCCCCCC/C=C/[C@@H](O)[C@H](CO)NC(=O)CCCCCCC,-34%,.,-8%,3%,35%
COc1cc(C(=O)OCC(=O)Nc2ccc(C)cc2)cc(OC)c1OC,15%,-12%,.,1%,17%
O=C(Nc1nccs1)c1ccc(Cl)s1,10µM*,-5%,18%,-93%,9%
COCCCn1cnnc1SCC(=O)Nc1ccc(S(=O)(=O)N2CCCC2)cc1,2%,-13%,11µM*,-6%,14%
Cc1ccc(C(=O)NC(=S)Nn2cnnc2)cc1,2%,?,20µM*,-4%,28µM*
C#CCn1cc(/C=N/NC(=O)c2cc3ccccc3o2)c2ccccc21,18µM*,-4%,?,?,6%
CCOC(=O)C1CCN(C(=O)CC(C)c2ccccc2)CC1 (stereo not drawn),-8%,24µM*,?,12%,16%
c1ccc2[nH]c(NC3=NCCC3)nc2c1,2.8µM*,-12%,15%,11µM*,-8%
Cc1cnc(CNc2cc(-c3cccnc3)ncn2)cn1,40%,.,-9%,-2%,11%
COCCCNC(=S)N(Cc1ccccc1)Cc1nc2ccccc2c(=O)[nH]1,16µM*,-1%,?,?,4%
O=C(c1cnccn1)N1CCC2(CC1)CCN(c1ncccn1)CC2,15%,.,-1%,2%,24%
O=C(c1ccc(S(=O)(=O)Cc2cc(F)ccc2F)c([N+](=O)[O-])c1)N1CCCC1,-39%,11µM*,8.9µM*,?,-8%
Cn1ncc2c(=O)[nH]nnc21,.,-1%,.,.,.
CC(OCc1ccccc1)C(NC(=O)OC(C)(C)C)C(=O)NC1COC2CC(n3ccc(=O)[nH]c3=O)OC12 (stereo not drawn),-1%,.,.,-14%,-1%
CCOC(=O)C1=CCN(S(=O)(=O)c2ccc(C)cc2)C1c1cccc(F)c1 (stereo not drawn),.,-4%,.,.,.
COc1ccc(N2CCN(C(=S)NCCc3ccccc3)CC2)cc1,.,27µM*,.,.,.
Cc1cccc(C)c1-n1c(C)cc(/C=N\NC(=O)CC(=O)NC2CCCCC2)c1C,-1%[10 µM],-18%,-12%,-8%,-6%
CS(=O)(=O)c1ccc2nc(NC(=O)Oc3ccccc3)sc2c1,-4%,-3%,3.2µM*,0%,12%
O=C1c2cc(Br)ccc2N(Cc2ccc(Br)cc2)S(=O)(=O)C1c1cc(Cl)c(Cl)cc1[N+](=O)[O-] (stereo not drawn),.,21µM*,.,.,.
FC(F)(F)c1ccc(C2[C@H]3CN(CC4CCCCC4)[C@H](c4ccccc4)C34CC2(c2ccccc2)C4)cc1 (stereo partly drawn),-2%,.,-9%,8%,-7%
CCC(C)[C@H](Nc1nc(-c2ccccc2)nc2c1oc1ccccc12)C(=O)O (stereo partly drawn),13%,-19%,0.79µM*,-15%,22%
Cc1ccc(NC(=S)N2CC(C)OC(C)C2)cc1C (stereo not drawn),16µM*,-3%,.,?,14%
SMILES,RORg inh,PLK1 PBD block,ALDH1A1 inh,VP16 counter,Sfp PPTase inh
Cc1ccc(C)c(SCC(=O)NNC(=O)c2csc(N3CCOCC3)n2)c1,8.9µM*,-6%,.,?,28%
COc1ccc(OCc2cc(/C=N\NC(=O)c3ccccc3)ccc2OC)cc1,?,3%,.,?,-9%
CC1CN(C(=S)Nc2cccc(Cl)c2)CC(C)O1 (stereo not drawn),?,-6%,.,?,9%
c1ccc(C2Oc3ccccc3C3CC(c4cccs4)=NN32)cc1 (stereo not drawn),?,-1%,13µM*,?,-3%
Cn1c(=O)c(=O)n(C)c2cc(N3CCOCC3)c(NS(=O)(=O)c3ccc(Br)cc3)cc21,-16%,-10%,.,-4%,45µM*
CC(C)OCCCN1CN(S(=O)(=O)c2ccc(Cl)cc2)c2nc3ccccc3nc21,?,-13%,28µM*,-6%,-7%
N#C/C(=C\c1ccccc1O)C(=O)Nc1ccccn1,7%,-14%,.,-15%,10%
C=C(C)COc1ccc(-c2[nH]ncc2Oc2cccc(OC)c2)c(O)c1,6.3µM*,4%,-30%,?,9%

# High-throughput results from PubChem BioAssay.
